# In PubChem BioAssay (EPA / NIEHS):
# Results filed as inconclusive are left out. Activity calls are given as the source filed them. The calls were made as follows, unless noted: active = hit-call score of the fitted dose curve at least 0.9, where 1 is the maximum; inconclusive = response in the unintended direction; inactive = score below 0.9.
# Key:
# [1] = CCTE_Mundy_HCI_iCellGluta_NOG_NeuronCount: CCTE's Neurite Outgrowth Assay in iCellGluta cells for Neuron Count, Mundy Lab (AID 2284340);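 also: cells fixed about 48 h after compound addition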
# Summary of the method: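 Neuron count read by automated high-content imaging of Hoechst 33342 and betaIII-tubulin/Alexa Fluor-488 labelling in human iPSC glutamatergic neurons. Activity fitted relative to DMSO.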
# [2] = TAMU_PeakParms_SingleDonor1434_Asystole: Texas A&M University (TAMU) 1.5-hr Human Induced Pluripotent Stem Cell (iPSC)-derived Cardiomyocytes Calcium (Ca+2) Flux Assay for Cardiotoxicity: Asystole (quiescence of beating) (AID 2284328)
# Summary of the method: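 Human iPSC-derived cardiomyocytes (donor 1434) were exposed to 0.2, 1, 10 and 100 uM compound in 0.5% DMSO for 90 min at 37C. Ca2+-dye fluorescence gave average peak frequency; POD is EC95, a 95% beat-rate drop versus DMSO.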
# [3] = IUF_NPC1_cytotoxicity_72hr: Cytotoxicity Assessment at 72 hours in the Leibniz Research Institute for Environmental Medicine (IUF) Neural Progenitor Cell Proliferation Assay (NPC1) (AID 2284332);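 also: rising LDH signal means more cytotoxicity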
# Summary of the method: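 Single human fetal cortex neural progenitor spheres (GW 16-19, 0.25-0.35 mm) in EGF/FGF proliferation medium were exposed to compound for 72 h at 37C without renewal. Medium LDH release was read as resorufin fluorescence and fitted as gain-of-signal.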
# [4] = CCTE_Deisenroth_5AR_NBTE_acceptor: CCTE's 5alpha-reductase NanoBRET Target Engagement Assay - Autofluorescence Screen, Deisenroth Lab (AID 2284321; active = hit-call score of the fitted dose curve at least 0.9, where 1 is the maximum; inactive = score below 0.9;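 also: compound fluorescence in the acceptor channel under 460 nm excitation flags autofluorescence artifacts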); conditions: actives raise or lower the signal
# Summary of the method: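 Chemicals diluted to a nominal 100 uM in DMSO were scanned at 460 nm excitation. Samples were read in three independent runs (n=3). Gain or loss of acceptor signal was fitted relative to DMSO.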
# SRD5A2 (gene 6716) = assay: CCTE_Deisenroth_5AR_NBTE_ratio: CCTE's 5alpha-reductase NanoBRET Target Engagement Assay - Ratio, Deisenroth Lab (AID 2284322; active = hit-call score of the fitted dose curve at least 0.9, where 1 is the maximum; inactive = score below 0.9); conditions: actives raise or lower the signal
# Procedure: CCTE_Deisenroth_5AR NBTE (5alpha-reductase NanoBRET Target Engagement Assay) is a cell-based, single-readout assay that uses HEK293T, a human kidney cell line, with measurements taken at 5 hours after chemical dosing in a 384 well plate. This assay includes a primary and secondary screen as well as an autofluorscence screen.CCTE_Deisenroth_5AR NBTE_ratio is one of four assay components calculated from the CCTE_Deisenroth_5AR NBTE assay. It is designed to measure the ratio of target acceptor fluorophore resonance to donor bioluminescent signals.Data from the assay component CCTE_Deisenroth_5AR NBTE_ratio was analyzed into 1 assay endpoint. This assay endpoint, CCTE_Deisenroth_5AR NBTE_ratio, was analyzed with bidirectional fitting relative to DMSO as the negative control and baseline of activity. Using a type of inducible reporter, gain or loss-of-signal activity can be used to understand changes in 5alpha-reductase catalytic function. Furthermore, this assay endpoint can be referred to as a primary readout. To generalize the intended target to other relatable targets, this assay endpoint is annotated to the misc protein intended target family, where the subfamily is 5-alpha reductase.
# For transient expression of the SRD5A2-NanoLuc fusion protein, HEK293T cells are reverse transfected with pNLF1-C-SRD5A2 expression vector and incubated for 20 hours to facilitate fusion protein expression. For assay setup, 384-well non-binding surface (NBS) microplates are pre-dispensed with test chemical across an 8-point concentration series (10 nM - 29.9 uM) with two technical replicates per run. Cell suspensions are dispensed into the microplates and incubated with test chemical for a duration of three hours. Following pre-incubation with test chemical, the testosterone tracer is dispensed into each well and incubated an additional two hours. The total incubation period with test chemical is five hours, with testosterone tracer added the final two hours to reach target engagement equilibrium. For the NanoBRET endpoint measurements, a solution of Nano-Glo substrate and extracellular NanoLuc inhibitor solution is added to each test well and immediately scanned on a plate reader configured with multichromatic emission settings for donor luminescence ([…]) and acceptor fluorescence ([…]). DMSO solvent controls are included as baseline control. Plate-matched samples are run with mock tracer conditions or testosterone tracer to discriminate any potential non-specific substrate interference.
# [5] = tested on: Brachyury (BRA) Protein Expression, Deisenroth Lab, TBXT (gene 6862); assay: CCTE_Deisenroth_DEVTOX-GLR_legacy_Bra: (Legacy) CCTE's DevTox GLR-Endo Assay Evaluation of Brachyury (BRA) Protein Expression, Deisenroth Lab (AID 2284329; active = hit-call score of the fitted dose curve at least 0.9, where 1 is the maximum; inactive = score below 0.9)
# Procedure: CCTE_Deisenroth_DEVTOX-GLR_legacy assay is a cell-based, multiplex-readout assay that uses RUES2-GLR, a human pluripotent cell line, with measurements taken at 48 hours after chemical dosing in a 384-well microplateCCTE_Deisenroth_DEVTOX-GLR_legacy_Bra is one of 4 assay components calculated from the CCTE_Deisenroth_DEVTOX-GLR_legacy assay that measures an increase in the percentage of cells in an […] state. It is designed to make measurements of inducible reporter a form of fluorescent protein induction as detected with optical fluorescence microscopy. Percentage Bra+ cells are determined by calculating the number of Bra+ cells divided by cell count. A cell is Bra+ if the cell Bra mean intensity is 5x BMAD above the pluripotent control median cell Bra mean. The assay endpoint was analyzed with bidirectional fitting with the 0.2% DMSO control median percent Bra in the DEVTOX-GLR assay subtracted.Data from the assay component CCTE_Deisenroth_DEVTOX-GLR_legacy_Bra was analyzed into 1 assay endpoint. This assay endpoint, CCTE_Deisenroth_DEVTOX-GLR_legacy_Bra, was analyzed in the positive analysis fitting direction relative to DMSO as the negative control and baseline activity. […] Furthermore, this assay endpoint can be referred to as a secondary readout, because this assay has produced multiple assay endpoints where this one serves as a measure of mesoderm differentiation. […]
# [6] = CCTE_Deisenroth_DEVTOX-GLR_legacy_CellCount: (Legacy) Viability Assessment in CCTE's DevTox GLR-Endo Assay, Deisenroth Lab (AID 2284331; active = hit-call score of the fitted dose curve at least 0.9, where 1 is the maximum; inactive = score below 0.9); conditions: actives raise or lower the signal
# Summary of the method: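 Viability is taken from imaged nuclei counts in fixed RUES2-GLR cultures after 48 h of differentiation under two 24 h-spaced chemical exposures, 10 concentrations from 1 nM to 200 uM, gain or loss versus DMSO baseline.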
# [7] = VALA_TUBHUV_Antagonist_TubuleLength: VALA Sciences human Umbilical Vein Endothelial Tubule Formation (TUBHUV) Antagonism Assay (AID 2284325)
# Summary of the method: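 HUVEC–HDF co-culture (1:3) pre-grown 3 days with 10 ng/ml VEGF, then 3 days with compound plus VEGF. Fixed, nuclear and CD31 stained; total tubule length by imaging versus 0.1% DMSO; suramin 100 uM positive control.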
# [8] = VALA_TUBHUV_Agonist_TubuleLength: VALA Sciences human Umbilical Vein Endothelial Tubule Formation (TUBHUV) Agonism Assay (AID 2284337)
# Procedure: VALA_TUBHUV_Agonist is a cell-based, multiplexed assay that uses human umbilical vein endothelial cells (HUVEC). Measurements were taken 72 hours after chemical dosing in a 96-well plate.VALA_TUBHUV_Agonist_TubuleLength is the one of two assay components measured from the VALA_TUBHUV_Agonist assay. It is designed to make measurements of tubulogenesis, a form of morphology reporter, as detected with fluorescence intensity signals by HCS Fluorescent Imaging technology. This VALA_TUBHUV1 assay was designed to detect chemical activation of tubulogenesis, i.e. agonism.Data from the assay component VALA_TUBHUV_Agonist_TubuleLength was analyzed at the endpoint, VALA_TUBHUV_Agonist_TubuleLength, in the positive analysis fitting direction relative to DMSO as the negative control and baseline of activity. Using a type of morphology reporter, gain-of-signal activity can be used to understand developmental effects. To generalize the intended target to other relatable targets, this assay endpoint is annotated to the neurodevelopment intended target family, where the subfamily is tubulogenesis.
# This HUVEC-HDF assay was designed to detect chemical suppression of tubulogenesis, i.e. antagonism. […]
# [9] = VALA_TUBIPS_Agonist_CellCount: Viability Assessment in the VALA Sciences human iPS-derived Endothelial Tubule Formation (TUBIPS) Agonism Assay (AID 2284338)
compound,measurement,setting,value
FC(F)(F)C(F)(C(F)(F)F)C(F)(F)C(F)(F)CC1CO1 (stereo not given),outcome,[1],inactive
O=C(O)C(F)(F)OC(F)(F)C(F)(F)OC(F)(F)C(=O)O,outcome,[1],inactive
CC(C)(C)c1ccccc1OP(=O)(Oc1ccccc1)Oc1ccccc1,outcome,[2],inactive
same,outcome,[3],inactive
c1ccc2c(c1)Nc1ccccc1S2,outcome,[4],inactive
same,AC50,SRD5A2 (gene 6716),23.7 µM (active)
CCCCOCCOP(=O)(OCCOCCCC)OCCOCCCC,outcome,[3],inactive
CCOc1ccc(C(C)(C)COCc2cccc(Oc3ccccc3)c2)cc1,outcome,[3],inactive
same,outcome,[1],inactive
O=C(O)C=CC(F)(C(F)(F)F)C(F)(F)F,outcome,[1],inactive
O=C(O)C(F)(OC(F)(F)C(F)(F)C(F)(F)F)C(F)(F)F (stereo not given),outcome,[3],inactive
same,outcome,[1],inactive
CCOP(=S)(OCC)SCSCC,outcome,[4],inactive
same,outcome,SRD5A2 (gene 6716),inactive
same,outcome,[3],inactive
same,outcome,[1],inactive
CCCCC(CC)COP(=O)(Oc1ccccc1)Oc1ccccc1 (stereo not given),outcome,[2],inactive
O=P1(N(CCCl)CCCl)NCCCO1 (stereo not given),outcome,[5],inactive
same,outcome,[6],inactive
O=P(OCC(Br)CBr)(OCC(Br)CBr)OCC(Br)CBr (stereo not given),outcome,[4],inactive
same,AC50,SRD5A2 (gene 6716),26.8 µM (active)
OCC(F)(F)OC(F)(F)C(F)(F)OC(F)(F)C(F)(F)OC(F)(F)F,outcome,[1],inactive
CO/N=C(/C(=O)OC)c1ccccc1COc1ccccc1C,outcome,[3],inactive
same,AC50,[1],31.4 µM (active)
CCCN(CCC)c1c([N+](=O)[O-])cc(C(C)C)cc1[N+](=O)[O-],outcome,[4],inactive
same,outcome,SRD5A2 (gene 6716),inactive
O=P(Oc1ccccc1)(Oc1ccccc1)Oc1ccccc1,outcome,[2],inactive
same,outcome,[3],inactive
CCC1(c2ccccc2)C(=O)N=C(O)NC1=O (stereo not given),outcome,[2],inactive
Cc1ccc(N)cc1N,outcome,[7],inactive
same,AC50,[8],7.57 µM (active)
same,outcome,[9],inactive
O=S1(=O)OCC2C(CO1)C1(Cl)C(Cl)=C(Cl)C2(Cl)C1(Cl)Cl (stereo not given),outcome,[3],inactive
O=C(O)C(F)(F)OC(F)(F)C(F)(F)OC(F)(F)F,outcome,[1],inactive
O=C(O)C1C(C(=O)O)C2(Cl)C(Cl)=C(Cl)C1(Cl)C2(Cl)Cl (stereo not given),outcome,[4],inactive
same,outcome,SRD5A2 (gene 6716),inactive
ClC1=C(Cl)C2(Cl)C3C(Cl)C(Cl)CC3C1(Cl)C2(Cl)Cl (stereo not given),outcome,[4],inactive
same,outcome,SRD5A2 (gene 6716),inactive
CC1(C)CN=C(NN=C(/C=C/c2ccc(C(F)(F)F)cc2)/C=C/c2ccc(C(F)(F)F)cc2)NC1,AC50,[4],50 µM (active)
same,AC50,SRD5A2 (gene 6716),50 µM (active)
